MCF10A rerep – A quantitative high throughput screen for small molecules that induce DNA re-replication in MCF 10a normal breast cells; MCF 10A DNA re-replication, Hoechst nuclear intensity, 48 h; 2.9% of 350,000 active; Potency, µM (titrated, usually from 46.1 µM), usual class: activators; further: nearly all actives have a fitted effect of over 50% in size
KB-3-1 cytotox – qHTS assay for MDR1-selective chemotherapeutics: Primary screen using the parental adenocarcinoma cell KB-3-1; KB-3-1 viability, CellTiter-Glo ATP luminescence, 72 h; Potency, µM (top dose mostly 46.1 µM), usual class: cytotoxic; 1.4% of 400,000 active; further: nearly all actives have a fitted effect of over 60% in size
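Parental KB-3-1 viability, qHTS format: 72 h compound exposure, 37 °C; CellTiter-Glo; media-only wells and DMSO plates as controls; concentration-effect fits on corrected data.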
ELG1 repair inh – qHTS screen for small molecules that inhibit ELG1-dependent DNA repair in human embryonic kidney (HEK293T) cells expressing luciferase-tagged ELG1; 2.3% of 330,000 active; Potency, µM (titrated, usually from 46.1 µM), usual class: inhibitors; HEK293T ELG1-luciferase reporter, luminescence, 16 h; DNA damage induced by 5-fluorouridine; further: nearly all actives have a fitted effect of over 55% in size
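Luminescence from the luciferase reporter, measured 30 min after ONE-Glo reagent at room temperature, was the read-out. Beforehand, 2,000 cells per well were exposed for 16 hr at 37 °C to 5-fluorouridine together with compound or vehicle.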
SW480 rereplic – A quantitative high throughput screen for small molecules that induce DNA re-replication in SW480 colon adenocarcinoma cells; SW480 DNA re-replication, Hoechst DNA content imaging, 48 h; Potency, µM (top dose mostly 46.1 µM), most hits filed as activators; 1.8% of 340,000 active; AID 624297, 2012; further: nearly all actives have a fitted effect of over 55% in size
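Compounds, transferred as 23 nL by pin tool, were incubated with cells for 48 hr; DNA content per nucleus was then quantified by Hoechst staining and fluorescence plate imaging.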
KB-V1 cytotox – qHTS assay for MDR1-selective chemotherapeutics: Primary screen using the drug-selected MDR subline cells KB-V1. Potency, µM (titrated, usually from 46.1 µM), most hits filed as cytotoxic. 3.4% of 400,000 active. AID 1347076, 2019. KB-V1 MDR cells viability, CellTiter-Glo, 72 h; further: nearly all actives have a fitted effect of over 60% in size
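KB-V1 MDR subline cells in DMEM (phenol-red free, 10% FBS) exposed to compounds in qHTS concentration series for 72 h at 37 degrees C. Viability read by CellTiter-Glo luminescence; concentration-effect curves fitted after normalization and correction.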
Numbers stand for hits; n = inactive; u = inconclusive; x = not tested or not shown; ! = not active in a repeat. Only some compounds are listed: those with a hit (about 8.1% of all), similar ones and a draw of the others. The call rests on the fitted dose curve; in most records, active means well fitted curve in the direction sought with a large enough effect; inconclusive means small, poorly fitted or top-dose-only effect, or another doubt; inactive means no such curve, though single readings can be large; an effect the other way counts as inactive or inconclusive.

SMILES	MCF10A rerep	KB-3-1 cytotox	ELG1 repair inh	SW480 rereplic	KB-V1 cytotox
CC[C@]12c3[nH]c4cc(-c5ccco5)ccc4c3CCN1C(=O)[C@@H](CC(=O)NCc1ccco1)C[C@@H]2C(=O)N1CCN(C(=O)C2CC2)CC1	n	n	n	n	n
Cc1nc(SCc2cccc(F)c2)c2oc3ccccc3c2n1	n	n	21µM	n	n
C=CCSC1=NC(=O)/C(=C/c2cccs2)S1	18.4µM	n	n	n	n
COc1ccc(S(=O)(=O)N2CCCC(C(=O)NCc3ccc4c(c3)OCO4)C2)cc1 (stereo unspecified)	n	n	n	n	n
Nc1ccc2oc(=O)c(-c3ccccc3)cc2c1	n	n	n	u	n
CCn1cc(C(=O)NC2CCCCCC2)c2cc(OC)c(OC)cc2c1=O	n	n	13µM	n	n
O=S(Cc1ccc(Br)cc1)Cc1nnc(SCc2ccc(Cl)cc2)n1-c1ccccc1 (stereo unspecified)	u	u	u	n	2.3µM
c1ccc(-c2cc3c(N4CCN(c5ccccc5)CC4)ncnc3s2)cc1	12µM	n	u	n	u
COc1cccc(CSCC(=O)NCCc2ccccc2)c1OC	n	n	n	n	n
Cc1cc(C(=O)CSc2nncs2)c(C)n1-c1c(C)n(C)n(-c2ccccc2)c1=O	n	n	n	n	n
Cc1ccc(NCc2nc3ccccc3n2CCOc2ccccc2)cc1	n	16µM!	u	n	23µM!
COC(=O)c1cc(CN2CCN(c3ccccc3C)CC2)ccc1O	u	n	23µM	u	n
O=[N+]([O-])c1cccc2nc3ccccc3c(NCCCn3ccnc3[N+](=O)[O-])c12	u	n	x	u	0.73µM
CC(=O)NCc1ccc(S(=O)(=O)N2CCCN(C)CC2)cc1	n	n	n	n	n
O=C(CC1Sc2ccccc2NC1=O)Nc1ccccc1[N+](=O)[O-] (stereo unspecified)	n	n	n	n	16.4µM
COc1ccc2c(Sc3ccccc3)c(C(=O)NCC(C)c3ccccc3)[nH]c2c1 (stereo unspecified)	x	n	x	x	n
COc1ccc(C2=NNC(=Nc3cc(S(=O)(=O)N(C)C)ccc3C)SC2)c(OC)c1	n	u	14.6µM	n	u
COC(=O)c1[nH]c2cccc(OC)c2c1NC(=O)CCN1CCN(c2cccc(Cl)c2)CC1	x	x	18.4µM	x	x
OC(CNC1CCCCCC1)COc1cccc2ccccc12 (stereo unspecified)	n	u	n	18µM	21µM
O=C(O)c1cccc(Nc2nc3ccccc3nc2NS(=O)(=O)c2ccc(F)cc2)c1	n	n	n	n	u
O=C(CC1Nc2ccccc2NC1=O)Nc1cc(Cl)cc(Cl)c1 (stereo unspecified)	u	n	n	1.8µM	n
COC(=O)c1cc(Cl)c(NC(=O)c2ccc(C(C)(C)C)cc2)cc1OC	9.2µM	n	u	n	n
COc1ccc(C(C(=O)NC2CCCC2)N(C(=O)c2snc(-c3ccc(F)cc3)c2N)c2cccc(F)c2)cc1 (stereo unspecified)	u	n	n	21µM	n
Cn1c(/C=C/c2ccc(Br)cc2)c([N+](=O)[O-])c(=O)n(C)c1=O	21µM	21µM	u	u	u
Cc1cc(C)n(-c2cc(N3CCN(C(=O)c4cccc(F)c4)CC3)ccc2[N+](=O)[O-])n1	n	n	20.6µM	n	u
COc1ccccc1/C=C/C(=O)Nc1ccc2c(c1)OCCO2	13µM	5.2µM	u	16µM	21µM
COc1ccc(-c2csc(NC(C)=O)n2)cc1OC	n	n	u	n	n
C/C(=N\NC(=O)c1nnn(-c2nonc2N)c1C(C)C)c1cc(C)sc1C	n	n	n	n	n

Compound activity (PubChem BioAssay)
